Laboratory results from the supplement of paper PMC6897291.

What was measured:
[1] = system: RIVA; assay: growth inhibition by drug plus 177Lu-lilotomab satetraxetan (1 - RLU/untreated control) (fraction); higher = stronger inhibition; conditions: 177Lu-lilotomab satetraxetan 0.5 ug/ml
Method in brief: (§1)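 With or without 18 h pretreatment by a radiolabelled anti-CD37 antibody conjugate (~600 MBq/mg; 0.5 µg/ml RIVA, 1 µg/ml U-2932), RIVA and U-2932 cells were washed and plated at 3,000 cells/well. Pre-printed compound doses were 10/100 nM for RIVA and 10/1,000 nM for U-2932. Growth inhibition uses RealTime-Glo RLU relative to the untreated no-drug wells. The calculation is 1 − RLU/mean of 48 such wells per plate, with reads daily from day 3 after 1 h at 37°C.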

[2] = system: U-2932; assay: growth inhibition by drug alone (1 - RLU/untreated control) (fraction); higher = stronger inhibition; conditions: 177Lu-lilotomab satetraxetan 0 ug/ml
Method in brief: as §1

[3] = system: RIVA; assay: as above; conditions: 177Lu-lilotomab satetraxetan 0 ug/ml
Method in brief: as §1

[4] = system: U-2932; assay: growth inhibition by drug plus 177Lu-lilotomab satetraxetan (1 - RLU/untreated control) (fraction); higher = stronger inhibition; conditions: 177Lu-lilotomab satetraxetan 1 ug/ml
Method in brief: as §1

| Structure (SMILES) | growth inhibition by drug plus 177Lu-lilotomab satetraxetan ([1]; 100 nM, time (day): 5) | growth inhibition by drug plus 177Lu-lilotomab satetraxetan ([1]; 100 nM, time (day): 6) | growth inhibition by drug alone ([2]; 10 nM, time (day): 3) | growth inhibition by drug alone ([2]; 10 nM, time (day): 4) | growth inhibition by drug alone ([2]; 10 nM, time (day): 5) | growth inhibition by drug alone ([2]; 10 nM, time (day): 6) | growth inhibition by drug alone ([2]; 1000 nM, time (day): 3) | growth inhibition by drug alone ([2]; 1000 nM, time (day): 4) | growth inhibition by drug alone ([2]; 1000 nM, time (day): 5) | growth inhibition by drug alone ([2]; 1000 nM, time (day): 6) | growth inhibition by drug alone ([3]; 10 nM, time (day): 3) | growth inhibition by drug alone ([3]; 10 nM, time (day): 4) | growth inhibition by drug alone ([3]; 10 nM, time (day): 5) | growth inhibition by drug alone ([3]; 10 nM, time (day): 6) | growth inhibition by drug alone ([3]; 100 nM, time (day): 3) | growth inhibition by drug alone ([3]; 100 nM, time (day): 4) | growth inhibition by drug alone ([3]; 100 nM, time (day): 5) | growth inhibition by drug alone ([3]; 100 nM, time (day): 6) | growth inhibition by drug plus 177Lu-lilotomab satetraxetan ([4]; 10 nM, time (day): 3) | growth inhibition by drug plus 177Lu-lilotomab satetraxetan ([4]; 10 nM, time (day): 4) | growth inhibition by drug plus 177Lu-lilotomab satetraxetan ([4]; 10 nM, time (day): 5) | growth inhibition by drug plus 177Lu-lilotomab satetraxetan ([4]; 10 nM, time (day): 6) | growth inhibition by drug plus 177Lu-lilotomab satetraxetan ([4]; 1000 nM, time (day): 3) | growth inhibition by drug plus 177Lu-lilotomab satetraxetan ([4]; 1000 nM, time (day): 4) | growth inhibition by drug plus 177Lu-lilotomab satetraxetan ([4]; 1000 nM, time (day): 5) | growth inhibition by drug plus 177Lu-lilotomab satetraxetan ([4]; 1000 nM, time (day): 6) | growth inhibition by drug plus 177Lu-lilotomab satetraxetan ([1]; 10 nM, time (day): 3) | growth inhibition by drug plus 177Lu-lilotomab satetraxetan ([1]; 10 nM, time (day): 4) | growth inhibition by drug plus 177Lu-lilotomab satetraxetan ([1]; 10 nM, time (day): 5) | growth inhibition by drug plus 177Lu-lilotomab satetraxetan ([1]; 10 nM, time (day): 6) | growth inhibition by drug plus 177Lu-lilotomab satetraxetan ([1]; 100 nM, time (day): 3) | growth inhibition by drug plus 177Lu-lilotomab satetraxetan ([1]; 100 nM, time (day): 4) |
| --- | --- | --- | --- | --- | --- | --- | --- | --- | --- | --- | --- | --- | --- | --- | --- | --- | --- | --- | --- | --- | --- | --- | --- | --- | --- | --- | --- | --- | --- | --- | --- | --- |
| O=C(NOC[C@H](O)CO)c1ccc(F)c(F)c1Nc1ccc(I)cc1F | 0.512 | 0.467 |  |  |  |  |  |  |  |  |  |  |  |  |  |  |  |  |  |  |  |  |  |  |  |  |  |  |  |  |  |  |
| CCc1cc(Nc2nccc(-c3c(-c4ccc(OC)c(C(=O)Nc5c(F)cccc5F)c4)nc4ccccn34)n2)c(OC)cc1N1CCC(N2CCN(S(C)(=O)=O)CC2)CC1 | 0.481 | 0.461 | 0.0467 | -0.0848 | -0.0609 | -0.106 | -0.14 | -0.0216 | -0.0601 | -0.147 | 0.0601 | -0.0266 | -0.11 | -0.339 | 0.205 | 0.0778 | 0.0473 | -0.0711 | -0.00397 | 0.0169 | 0.0318 | 0.0887 | -0.153 | 0.0173 | 0.00224 | -0.0976 | 0.374 | 0.514 | 0.532 | 0.545 | 0.381 | 0.455 |
| Cc1csc(-c2nnc(Nc3ccc(Oc4ncccc4-c4ccnc(N)n4)cc3)c3ccccc23)c1 | 0.581 | 0.676 | 0.0562 | -0.00651 | 0.0489 | 0.269 | 0.102 | 0.112 | 0.103 | 0.252 | 0.0279 | -0.0253 | 0.0704 | 0.206 | -0.211 | -0.208 | -0.145 | -0.0126 | 0.0788 | 0.121 | 0.207 | 0.449 | 0.271 | 0.306 | 0.344 | 0.538 | 0.482 | 0.52 | 0.572 | 0.659 | 0.496 | 0.552 |
| CN1CCN(c2nc(C3=C(c4c[nH]c5ccccc45)C(=O)NC3=O)c3ccccc3n2)CC1 [Sotrastaurin (AEB071)] | 0.607 | 0.591 | 0.186 | 0.158 | 0.0846 | 0.122 | 0.463 | 0.616 | 0.696 | 0.756 | 0.214 | 0.132 | 0.0773 | -0.121 | 0.163 | 0.124 | 0.0507 | -0.0643 | 0.109 | 0.131 | 0.175 | 0.293 | 0.572 | 0.709 | 0.75 | 0.788 | 0.535 | 0.604 | 0.626 | 0.628 | 0.584 | 0.609 |
| CNC(=O)c1ccc(C)c(-n2c(C)cc(OCc3ccc(F)cc3F)c(Br)c2=O)c1 | 0.462 | 0.428 | -0.0234 | -0.0123 | -0.0323 | 0.108 | 0.24 | 0.241 | 0.147 | 0.195 | -0.177 | -0.212 | -0.219 | -0.282 | -0.0302 | -0.0737 | -0.127 | -0.224 | -0.0515 | -0.0206 | -0.0169 | 0.111 | 0.253 | 0.259 | 0.213 | 0.294 | 0.41 | 0.508 | 0.521 | 0.522 | 0.384 | 0.458 |
| CC[C@]1(O)C[C@H]2CN(CCc3c([nH]c4ccccc34)[C@@](C(=O)OC)(c3cc4c(cc3OC)N(C=O)[C@H]3[C@@](O)(C(=O)OC)[C@H](OC(C)=O)[C@]5(CC)C=CCN6CC[C@]43[C@@H]65)C2)C1 [Vincristine] | 0.973 | 0.979 | 0.944 | 0.954 | 0.97 | 0.978 | 0.964 | 0.972 | 0.979 | 0.984 | 0.941 | 0.955 | 0.965 | 0.971 | 0.938 | 0.955 | 0.962 | 0.967 | 0.958 | 0.97 | 0.978 | 0.982 | 0.972 | 0.978 | 0.983 | 0.988 | 0.964 | 0.976 | 0.983 | 0.985 | 0.956 | 0.967 |
| N#Cc1ccc(NC(=O)Nc2ccccc2Br)c2n[nH]nc12 | 0.544 | 0.542 | 0.122 | 0.0624 | -0.115 | -0.0627 | 0.0674 | 0.0714 | -0.0804 | -0.0945 | -0.0525 | 0.00855 | -0.101 | -0.43 | -0.383 | -0.198 | -0.264 | -0.513 | 0.0243 | 0.065 | 0.134 | 0.142 | 0.0797 | 0.0995 | 0.138 | 0.218 | 0.534 | 0.601 | 0.605 | 0.619 | 0.463 | 0.528 |
| O=C(NCCCNc1nc(Nc2cccc(NC(=O)N3CCCC3)c2)ncc1I)c1cccs1 | 0.603 | 0.64 | 0.201 | 0.14 | 0.0194 | 0.047 | 0.0736 | 0.137 | 0.35 | 0.462 | 0.342 | 0.272 | 0.262 | 0.207 | 0.339 | 0.317 | 0.346 | 0.36 | 0.198 | 0.238 | 0.304 | 0.353 | 0.223 | 0.302 | 0.491 | 0.618 | 0.795 | 0.787 | 0.812 | 0.838 | 0.547 | 0.558 |
| Cc1ccc(-n2nc(C(C)(C)C)cc2NC(=O)Nc2ccc(OCCN3CCOCC3)c3ccccc23)cc1 [BIRB 796 (Doramapimod)] | 0.521 | 0.528 | 0.238 | 0.206 | 0.0293 | 0.0019 | 0.274 | 0.272 | 0.208 | 0.2 | 0.117 | 0.131 | 0.0641 | -0.0577 | -0.00598 | 0.0829 | 0.0349 | -0.0954 | 0.173 | 0.182 | 0.252 | 0.301 | 0.273 | 0.29 | 0.32 | 0.408 | 0.669 | 0.691 | 0.702 | 0.711 | 0.407 | 0.527 |
| CCOc1cc(C(=O)Nc2ccc(Cl)c(-c3nc4ccccc4[nH]3)c2)cc(OCC)c1OCC | 0.668 | 0.654 | -0.0835 | 0.00922 | -0.0921 | -0.101 | 0.0527 | 0.106 | 0.057 | 0.0205 | 0.0892 | 0.061 | 0.00986 | -0.126 | 0.409 | 0.248 | 0.22 | 0.167 | -0.0124 | 0.0291 | 0.0337 | 0.147 | 0.147 | 0.267 | 0.28 | 0.362 | 0.452 | 0.548 | 0.564 | 0.568 | 0.625 | 0.648 |
| N#Cc1ccc(COC[C@H]2O[C@@H](n3c(NCc4ccc(Cl)c(Cl)c4)nc4c(N)ncnc43)[C@H](O)[C@@H]2O)cc1 | 0.557 | 0.551 | 0.115 | 0.0829 | -0.00792 | -0.0103 | 0.0695 | 0.0449 | -0.0886 | -0.0586 | -0.00484 | -0.0139 | -0.22 | -0.465 | -0.367 | -0.326 | -0.323 | -0.395 | -0.0128 | 0.0586 | 0.0723 | 0.037 | 0.12 | 0.128 | 0.109 | 0.165 | 0.498 | 0.574 | 0.59 | 0.586 | 0.472 | 0.543 |
| Cc1nc(-c2ccc(OCC(C)C)c(C#N)c2)sc1C(=O)O [Febuxostat (Uloric)] | 0.463 | 0.45 | 0.06 | 0.0554 | 0.0252 | -0.0354 | 0.00138 | 0.0444 | -0.00425 | -0.214 | 0.0707 | 0.00437 | -0.101 | -0.473 | 0.158 | 0.082 | 0.0362 | -0.046 | 0.0457 | 0.0731 | 0.0564 | 0.0873 | -0.0156 | 0.0704 | 0.0056 | -0.0613 | 0.368 | 0.506 | 0.513 | 0.525 | 0.42 | 0.463 |
